{
  "source": "ChEMBL document CHEMBL4513216",
  "about": "“Probing the Open Global Health Chemical Diversity Library for Multistage-Active Starting Points for Next-Generation Antimalarials” (ACS Infect Dis, 2020)",
  "note": "In all, about 68,000 compounds went through this assay and about 2,700 (4%) showed an effect of 50% or more. What follows is part of a selection rich in strong results, with near analogues and random picks from the rest.",
  "data": [
    {"test_system": "Plasmodium berghei", "experiment": "Screen against P. berghei liver stage (PbLuc), transformed with Luciferase, at 2uM", "format": "functional, HepG2", "conditions": "tested at 2 uM", "units": {"INHIBITION": "%"}, "values": [
      {"compound": "CNC(=O)[C@@H]1C[C@H](N)CN1S(=O)(=O)c1cc(C)c(Cl)cc1C", "INHIBITION": 25.45},
      {"compound": "CCOc1cccc(C(C)NC(=O)N2CCC3(CC2)OCCO3)c1", "note": "(stereo unspecified)", "INHIBITION": 58.01},
      {"compound": "N#Cc1cccc(NC(=O)N(CC(F)F)C2CC2)c1", "INHIBITION": -73.45},
      {"compound": "C1CCN(CCN2CCCCC2C2OCCO2)CC1", "note": "(stereo unspecified)", "INHIBITION": -26.04},
      {"compound": "CC(C)c1ncncc1C(=O)N1CCCN(Cc2ccccc2)CC1", "INHIBITION": 56.02},
      {"compound": "O=C([C@H]1C[C@H]2OCC[C@H]2N(CC2CCOCC2)C1)N1CCCCO1", "INHIBITION": 26.31},
      {"compound": "CCN(CC)CCNC(=O)C(C)OCC(F)(F)F", "note": "(stereo unspecified)", "INHIBITION": -55.73},
      {"compound": "O=C1CCCN1Cc1nnn2c1CN(c1ncccn1)CCC2", "INHIBITION": 1.48},
      {"compound": "CCn1nc(C)c2nc(C)nc(NCCc3ccc(C)cc3)c21", "INHIBITION": 9.79},
      {"compound": "CCN1CCCC(c2c(-c3ccccc3)ncn2Cc2cccnc2)C1", "note": "(stereo unspecified)", "INHIBITION": -17.04},
      {"compound": "CCOc1cc(C)ccc1NC(=O)N(C)Cc1cnn(C)c1", "INHIBITION": 17.39},
      {"compound": "COCCOCC(=O)NCCCOC1CCCc2ccccc21", "note": "(stereo unspecified)", "INHIBITION": 12.22},
      {"compound": "C1CCC(NCC2(N3CCOCC3)CCSC2)C1", "note": "(stereo unspecified)", "INHIBITION": -20.95},
      {"compound": "CCc1nc(C2CCCN(C(=O)c3ccc(O)nc3)C2)no1", "note": "(stereo unspecified)", "INHIBITION": 9.82},
      {"compound": "CCN(C(=O)CN1CCC(c2n[nH]c(C3CC3)n2)CC1)C1CC1", "INHIBITION": 38.67},
      {"compound": "Cc1ccc(CCN2CCC(N(C)Cc3noc(C4CC4)n3)C2)cc1", "note": "(stereo unspecified)", "INHIBITION": 54.85},
      {"compound": "CN1CC(C(=O)NCc2ccnc(-n3cccn3)c2)CC1=O", "note": "(stereo unspecified)", "INHIBITION": 67.99},
      {"compound": "CS(=O)(=O)c1cccc(OCC(=O)N2CCCC2c2ccc[nH]2)c1", "note": "(stereo unspecified)", "INHIBITION": 9.27},
      {"compound": "O=C([C@H]1C[C@H]2OCC[C@H]2N(CC2CCOCC2)C1)N1CCCC1", "INHIBITION": 58.93},
      {"compound": "Cn1cc(C(=O)NC2CCCC2)c(-c2cccnc2)n1", "INHIBITION": -18.81},
      {"compound": "CC(=O)NC(C)C1=CCCN(Cc2ccc(C(=O)O)cc2)C1", "note": "(stereo unspecified)", "INHIBITION": 43.44},
      {"compound": "O=C(CCOc1ccccc1)N1CCCC(c2ncc[nH]2)C1", "note": "(stereo unspecified)", "INHIBITION": 2.06},
      {"compound": "O=C([C@H]1C[C@H]2OCC[C@H]2N(CC2CC2)C1)N1CCCC1", "INHIBITION": 63.14},
      {"compound": "O=C([C@H]1C[C@@H]2[C@@H](C1)OCCN2CC1CC1)N1CCCC1", "INHIBITION": -1.29},
      {"compound": "Cc1ccc(OC2CCN(S(=O)(=O)N(C)C)CC2)nc1", "INHIBITION": 15.75},
      {"compound": "O=c1n(Cc2ncccn2)nc(C2CCNCC2)n1-c1ccccc1", "INHIBITION": -0.59},
      {"compound": "O=C(COc1cccnc1)NCc1nncn1C1CCCCC1", "INHIBITION": 57.75},
      {"compound": "CC(C)COCc1cncc2c1CCN(Cc1cnn(C)c1)C2", "INHIBITION": -40.42},
      {"compound": "Cn1cc(-c2cc(C(F)F)n3nc(CCC(=O)O)nc3n2)cn1", "INHIBITION": 48.58},
      {"compound": "CC(Sc1nnnn1C1CCOCC1)C(F)(F)F", "note": "(stereo unspecified)", "INHIBITION": 5.55},
      {"compound": "O=C(N1CCCC1)N1CCOCC2(CCN(Cc3cccs3)C2)C1", "note": "(stereo unspecified)", "INHIBITION": 25.31},
      {"compound": "CCCOc1cc(C)ccc1NC(=O)N(C)Cc1cnn(C)c1", "INHIBITION": -31.72},
      {"compound": "CN(C)CCOC1CC2(CCN(c3cnccn3)CC2)c2ccccc21", "note": "(stereo unspecified)", "INHIBITION": 20.21},
      {"compound": "O=C(O)[C@@H]1CN(C(=O)CN2Cc3ccccc3C2)C[C@H]1c1ccncc1", "INHIBITION": 27.42},
      {"compound": "O=c1ccc2c(n1CC1CC1)CCC(NCc1cccs1)C2", "note": "(stereo unspecified)", "INHIBITION": -26.76},
      {"compound": "Cc1cccc(-c2nc(CN3CCc4c(ncn4C)C3)no2)c1", "INHIBITION": 14.82},
      {"compound": "Cc1nnc(CN2C[C@H](NC(=O)C3CCOCC3)[C@@H](C(C)C)C2)s1", "INHIBITION": -29.43},
      {"compound": "CNC(=O)[C@H]1C[C@H]2OCC[C@H]2N(CC2CCOCC2)C1", "INHIBITION": -14.24},
      {"compound": "Cc1cc(C(=O)NC2(c3ccc(Br)cc3)CC2)n(C)n1", "INHIBITION": -25.71},
      {"compound": "CS(=O)(=O)N1CCC(NCC2(N3CCOCC3)CCCCC2)CC1", "INHIBITION": 7.67},
      {"compound": "COc1ccc(CN2CCCC3(CCN(c4ccsc4)C3=O)C2)cc1", "note": "(stereo unspecified)", "INHIBITION": 7.21},
      {"compound": "CC(C)COCC1CN(Cc2ccoc2)Cc2ncn(C)c21", "note": "(stereo unspecified)", "INHIBITION": -13.32},
      {"compound": "Cc1cc(C[C@@H]2COC[C@@H]2NC(=O)CN2CCc3ccccc3C2)on1", "INHIBITION": 54.49},
      {"compound": "Cc1ccc(CN2CC[C@H](c3nnc(COc4ccc(F)cc4)o3)C2)o1", "INHIBITION": 17.76},
      {"compound": "CC(=O)N1CCC(c2nn(C)c(=O)n2-c2ccccc2)CC1", "INHIBITION": 64.06},
      {"compound": "COc1cccc(CCNCc2c(C)nn(C)c2N(C)C)c1", "INHIBITION": 67.59},
      {"compound": "NCCCn1nc(C(F)(F)F)c2c1CCC2", "INHIBITION": 58.18},
      {"compound": "O=C(CCc1ccc(O)cc1)N1CCC(Cc2ccc(CO)cc2)C1", "note": "(stereo unspecified)", "INHIBITION": 11.28},
      {"compound": "Cc1ccc([C@]2(O)CC[C@H]3CN(Cc4cccc(Cl)c4Cl)C[C@H]32)nc1", "INHIBITION": 45.82},
      {"compound": "O=C1CC(c2ccc(C(=O)O)cc2)c2ncn(-c3cccc(Cl)c3)c2N1", "note": "(stereo unspecified)", "INHIBITION": 53.61},
      {"compound": "CCCC(=O)N1CCC2(CC1)CC(NC(C)=O)c1ccccc1O2", "note": "(stereo unspecified)", "INHIBITION": -25.44}
    ]}
  ]
}
